Experimental findings from the antibiotic and cytotoxicity screens of Wong et al. (2023) are described below.

About 3,300 (8.5%) of roughly 39,000 compounds were called active. The list comes from a sample in which actives are over-represented; it also holds similar structures and randomly drawn compounds.

For this experiment, the system named is HepG2. In words: cytotoxicity call (relative viability < 0.9). As to conditions: 10 µM.
With `C[C@H]1CN([C@@H](C)CO)C(=O)Cc2cc(NC(=O)Nc3ccc(C(F)(F)F)cc3)ccc2O[C@@H]1CN(C)Cc1ccc(-c2ccccc2)cc1`, the cytotoxicity call is “inactive”. As for `C[C@H]1CN([C@@H](C)CO)C(=O)c2cccc(NC(=O)Nc3cccc4ccccc34)c2O[C@H]1CN(C)C(=O)Nc1ccccc1`, the entry is “inactive”; as for `C[C@H](CO)N1C[C@H](C)[C@@H](CN(C)Cc2ccc(C(F)(F)F)cc2)Oc2ccc(NC(=O)Nc3ccccc3)cc2CC1=O`, “inactive”. As for `CC(C)NC(=O)Nc1ccc2c(c1)C(=O)N([C@H](C)CO)C[C@H](C)[C@H](CN(C)Cc1ccc(C(F)(F)F)cc1)OCCCC[C@H](C)O2`, the entry is “inactive”; as for `COc1ccc(-c2oc3cc(O[C@H]4O[C@H](CO)[C@@H](O)[C@H](O)[C@H]4O)c(OC)c(O)c3c(=O)c2OC)cc1O`, “inactive”; as for `O=C(Cc1ccccn1)NCC[C@H]1CC[C@H](NC(=O)CN2CCOCC2)[C@H](CO)O1`, “inactive”. As for `COc1cccc(S(=O)(=O)N(C)C[C@@H]2Oc3cc(C4=CCCC4)ccc3S(=O)(=O)N([C@@H](C)CO)C[C@H]2C)c1`, the cytotoxicity call is “inactive”. On to `O=C(C[C@@H]1CC=CCC[C@@H](Cc2ccc(F)cc2)C(=O)OCCNC1=O)N[C@@H](CO)Cc1ccccc1`, for which the cytotoxicity call was “inactive”. In the case of `O=C(C[C@@H]1C[C@H]2c3cc(NS(=O)(=O)c4ccc(F)cc4)ccc3O[C@H]2[C@H](CO)O1)NC1CCCCC1`, the cytotoxicity call was “inactive”. `C[C@@H]1CN([C@H](C)CO)S(=O)(=O)c2ccc(/C=C/c3ccccc3)cc2O[C@@H]1CN(C)C(=O)Nc1cc(F)ccc1F`: the cytotoxicity call was “active”. `C[C@@H]1CN([C@H](C)CO)C(=O)c2cc(NC(=O)Cc3ccccc3)ccc2O[C@@H]1CN(C)Cc1ccc(Cl)c(Cl)c1`: the cytotoxicity call was “inactive”. For `Cc1ccc(S(=O)(=O)Nc2ccc3c(c2)C(=O)N([C@@H](C)CO)C[C@H](C)[C@@H](CN(C)C(=O)Nc2ccccc2)OCCCC[C@H](C)O3)cc1`, the cytotoxicity call was “active”.

For the compound `COc1ccccc1C#Cc1cnc2c(c1)C(=O)N([C@H](C)CO)C[C@@H](C)[C@H](CN(C)C(=O)CC1CC1)O2`, the cytotoxicity call is “inactive”. For `COc1ccc2c3c([nH]c2c1)[C@@H](CO)N(C[C@]13CCN(CC1)Cc1ccccc1)C(=O)CN1CCOCC1`, the cytotoxicity call was “inactive”.

On to `O=c1/c(=C\c2ccc(F)cc2)sc2n1CCN=2`, for which the cytotoxicity call was “inactive”.

For `C[C@H](CO)N1C[C@H](C)[C@H](CN(C)Cc2ccc(C(=O)O)cc2)OCCCC[C@H](C)Oc2ccc(NC(=O)c3ccccc3)cc2C1=O`, the cytotoxicity call was “inactive”. As to `Nc1ncnc2c1ncn2CCN1CCOCC1`, the cytotoxicity call is “inactive”. With `COC1=C(OC)C(=O)C(CCCCCCCCCCO)=C(C)C1=O`, the cytotoxicity call is “active”. Regarding `OC1(c2ccc(Cl)c(C(F)(F)F)c2)CCN(CCCC(c2ccc(F)cc2)c2ccc(F)cc2)CC1` [listing 1 of 2 here], the cytotoxicity call is “active”. As for `COc1cccc(c1)CN1CC[C@]2(CC1)CN([C@H](CO)c1c2c2ccc(cc2n1C)OC)C(=O)Nc1ccc(cc1)F`, the cytotoxicity call was “inactive”. For the compound `OC1(c2ccc(Cl)c(C(F)(F)F)c2)CCN(CCCC(c2ccc(F)cc2)c2ccc(F)cc2)CC1` [listing 2 of 2 here], the cytotoxicity call was “active”. In the case of `CC[C@H]1OC(=O)[C@H](C)[C@@H](O[C@H]2C[C@@](C)(OC)[C@@H](O)[C@H](C)O2)[C@@H](C)[C@@H](O[C@H]2O[C@H](C)C[C@H](N(C)C)[C@H]2O)[C@](C)(O)C[C@@H](C)C(=O)[C@H](C)[C@@H](O)[C@]1(C)O`, the cytotoxicity call was “inactive”.

As for `COc1ccc(S(=O)(=O)N(C)C[C@@H]2OCCCC[C@@H](C)Oc3ccc(NS(=O)(=O)c4cn(C)cn4)cc3C(=O)N([C@H](C)CO)C[C@@H]2C)cc1`, the cytotoxicity call was “inactive”. The result for `CN1C(=O)c2cc(NC(=O)C3CCOCC3)ccc2OC[C@H]2O[C@H](CC(=O)NCCc3ccncc3)CC[C@@H]21` reads “inactive”. Take `C[C@@H]1CN([C@H](C)CO)C(=O)c2cc(NC(=O)Nc3cccc4ccccc34)ccc2O[C@@H](C)CCCCO[C@@H]1CN(C)C(=O)NC1CCCCC1`: the cytotoxicity call is “inactive”. For `C[C@@H]1CN([C@@H](C)CO)C(=O)c2cccc(NS(=O)(=O)c3cn(C)cn3)c2O[C@@H]1CN(C)Cc1ccccc1`, the cytotoxicity call is “inactive”.

For `C[C@@H]1CCCCO[C@@H](CN(C)CC2CCCCC2)[C@H](C)CN([C@@H](C)CO)C(=O)c2cc(NC(=O)Nc3ccc(C(F)(F)F)cc3)ccc2O1`, the cytotoxicity call was “active”. As for `CO[C@@H]1CN(C)C(=O)c2ccc(NS(C)(=O)=O)cc2OC[C@H](C)N(C(=O)C2CCCCC2)C[C@H]1C`, the cytotoxicity call is “inactive”. For the compound `C[C@H]1CN([C@@H](C)CO)C(=O)c2cc(-c3ccncc3)cnc2O[C@@H]1CN(C)S(=O)(=O)c1ccc(F)cc1`, the cytotoxicity call is “inactive”. Consider `CC(=O)N1CCc2n[nH]c(C(=O)N3CCOCC3)c2C1`, for which the cytotoxicity call is “inactive”. With `CC(C)NC(=O)Nc1ccc2c(c1)CC(=O)N([C@H](C)CO)C[C@@H](C)[C@@H](CN(C)Cc1ccc(-c3ccccc3)cc1)O2`, the cytotoxicity call is “active”. As to `C[C@H]1CN([C@@H](C)CO)C(=O)c2cc(NC(=O)CCC(F)(F)F)ccc2O[C@@H]1CN(C)Cc1ccc(-c2ccccc2)cc1`, the cytotoxicity call was “active”.

As to `C[C@@H]1CCCCO[C@@H](CN(C)CC2CCCCC2)[C@@H](C)CN([C@@H](C)CO)C(=O)c2cc(NC(=O)C3CCCCC3)ccc2O1`, the cytotoxicity call was “active”. For the compound `C[C@H]1CCCCO[C@@H](CN(C)Cc2ccncc2)[C@@H](C)CN([C@@H](C)CO)C(=O)c2cc(NC(=O)Nc3cccc4ccccc34)ccc2O1`, the cytotoxicity call was “inactive”. With `CC(=O)NCCCC[C@@H]1NC(=O)[C@@H]2C[C@H](C(=O)NCCCCCCN(C)C)[C@H](c3ccc(O)cc3)N2C1=O`, the cytotoxicity call was “inactive”. As to `CCS(=O)(=O)N1C[C@]2(CN(Cc3cccc(c3)Cl)[C@H](CO)c3c2c2ccc(cc2n3C)OC)C1`, the cytotoxicity call was “inactive”. `C[C@@H]1CN([C@@H](C)CO)C(=O)c2cccc(NC(=O)CCCCCC(=O)Nc3ccccc3N)c2O[C@H]1CN(C)Cc1ccc(-c2ccccc2)cc1`: the cytotoxicity call is “inactive”. As for `COc1ccc(S(=O)(=O)N(C)C[C@@H]2OCCCC[C@@H](C)Oc3ccc(NC(=O)NC4CCCCC4)cc3C(=O)N([C@H](C)CO)C[C@H]2C)cc1`, the entry is “active”; as for `CS(=O)(=O)N1CCn2cc(Cn3cccn3)nc2C1`, “inactive”. For `COc1ccc(S(=O)(=O)Nc2ccc3c(c2)C(=O)N([C@H](C)CO)C[C@H](C)[C@@H](CN(C)Cc2ccc(-c4ccccc4)cc2)O3)cc1`, the cytotoxicity call was “inactive”. Take `C=CCN([C@@H](Cc1ccccc1)[C@@H](O)c1cn(CCCNC(=O)C(=O)NC)nn1)S(=O)(=O)c1ccccc1[N+](=O)[O-]`: the cytotoxicity call was “inactive”. As for `C/C=C/c1ccc(OC)cc1`, the entry is “inactive”.

As to `CC1(C)C=Cc2c(nc3ccccc3c2NCc2ccccc2)C1`, the cytotoxicity call was “active”. With `C[C@@H]1OC2=C(Cl)C(=O)N3CCC[C@H]3C[C@@]21O`, the cytotoxicity call is “inactive”. On to `CCNC(=O)c1cc2c(c(-c3cccc(-c4cc5ccccc5o4)c3)n1)[C@@H](CCO)N(C(=O)NC(C)C)C2`, for which the cytotoxicity call was “inactive”. As for `COc1ccccc1NC(=O)N(C)C[C@H]1Oc2ncc(C#CC(C)C)cc2C(=O)N([C@H](C)CO)C[C@H]1C`, the cytotoxicity call is “inactive”. With `C[C@@H]1CCCCO[C@H](CN(C)C(=O)NC2CCCCC2)[C@H](C)CN([C@H](C)CO)C(=O)c2cc(NS(=O)(=O)c3ccc(Cl)cc3)ccc2O1`, the cytotoxicity call was “active”. As for `C[C@@H]1CN([C@@H](C)CO)C(=O)Cc2cc(NC(=O)Nc3cccc4ccccc34)ccc2O[C@H]1CN(C)CC1CCCCC1`, the entry is “inactive”. The result for `C[C@H](CO)N1C[C@H](C)[C@H](CN(C)C(=O)Nc2ccccc2)Oc2ccc(NS(=O)(=O)c3cn(C)cn3)cc2C1=O` reads “active”; that for `COc1ccc(S(=O)(=O)N(C)C[C@H]2OCCCC[C@H](C)Oc3ccc(NC(=O)c4ccccc4)cc3C(=O)N([C@H](C)CO)C[C@@H]2C)cc1`, “inactive”; that for `C[C@H]1O[C@@H](OC[C@H]2O[C@@H](Oc3c(-c4ccc(O)c(O)c4)oc4cc(O)cc(O)c4c3=O)[C@@H](O)[C@@H](O)[C@@H]2O)[C@@H](O)[C@@H](O)[C@@H]1O`, “inactive”.
